First the molecules themselves.
T1: UNK ZnF1-3 (human, UniProt Q9C0B0 31-174)
T1 sequence: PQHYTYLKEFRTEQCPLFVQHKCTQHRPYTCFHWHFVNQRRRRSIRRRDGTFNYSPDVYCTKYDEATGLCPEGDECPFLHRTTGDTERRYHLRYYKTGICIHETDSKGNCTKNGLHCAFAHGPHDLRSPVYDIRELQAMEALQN

B1: chr16:57198444:57198445:-_ENSMUSG00000022749_ENSMUST00000023431|mus_mus|motif|central (ssRNA)
RNA: GGGAGUUCUACAGUCCGACGAUCCCUAAAAGAAGCUGGCGUCUUACUACAGUAAUACUGAGCCAAAGAGAACAGGUCUUCGGUGUCUUCCAGAUUCAGGCUGGCCGGGGUACUUUCCAAAAAGCGGAUAACUUCUUCUUUGCUCAACAGAGGAUUGAGCAUCA
B2: chr22:36164377:36164378:-_ENSG00000100320_ENST00000405409|hu_hu|motif|central (ssRNA)
RNA: GGGAGUUCUACAGUCCGACGAUCACGGCCCUCUACCACGGUGCCGUGUAAUUUCUCCCUGGCCCUGUCUGCAUCAGCACGGUUCUCGAAAGUUACGAACCCGAAUCCCUUAGAGCCACGUUCAUUAAAGAUUAUUUCUACAUCCAACAGAGGAUUGAGCAUCA
B3: chr6:86333760:86333761:-_ENSG00000135316_ENST00000355238|hu_mus|hu_hu_hu_mus_True|98_108 (ssRNA)
RNA: GGGAGUUCUACAGUCCGACGAUCUUCUUCAAGAAUCUGUUCCUUGGUUUUACUCUUAGGAAUCGAGCCCACAAAAAGCCUAUUGUUGGCAACUGAGAUGCAGACACCAAUGUGCUUCCCGGAACGAAUUUCAUGAUUAUUAUACAACAGAGGAUUGAGCAUCA
B4: chr12:493273:493274:-_ENSG00000073614_ENST00000399788|hu_mus|hu_hu_hu_mus_False|58_108 (ssRNA)
RNA: GGGAGUUCUACAGUCCGACGAUCUUUUCUCUCUACCACAGGGAUCUUCAAUGUAGAUCCUUGAAGUUCCCAAAAUUUUGCUAGUUGAUCCAAGAAGUCCAAUCUUACUCUAGUCAUUGCCUCAAGUUCAUUCAGGCGCUGGACCAACAGAGGAUUGAGCAUCA
B5: chr2:117093540:117093541:+_ENSMUSG00000027349_ENSMUST00000028825|mus_hu|motif|central (ssRNA)
RNA: GGGAGUUCUACAGUCCGACGAUCCAUUGUAAUCGUUGUCUUGGGUGACAAAGCAUAACGCUUAGGCUGAUAAAUUCUUGCGGUAUCAUCUGUUUUUACCUUUGCUCUAUCAGACCAUCCAAAGGACUGUACAGUCACAUCUAACAACAGAGGAUUGAGCAUCA
B6: chr16:45382771:45382772:-_ENSMUSG00000022661_ENSMUST00000163230|mus_mus|mus_mus_mus_hu_True|28_28 (ssRNA)
RNA: GGGAGUUCUACAGUCCGACGAUCCUGGGUCAUGUUAUAAGACAAAUGGACAGGGAGGGCAUGCUUCUCAAAAAAUGUGAGCUAUUGUCUAAGACUAACAAUAUUUACUAAGUGCUAAAAAUAAGUUAAAUGAAUAAGUUAAGACAACAGAGGAUUGAGCAUCA
B7: chr16:45382771:45382772:-_ENSMUSG00000022661_ENSMUST00000163230|mus_mus|mus_mus_mus_hu_True|8_28 (ssRNA)
RNA: B6 RNA with A127U, A128U, U130A, G131A, A132U, A133G, U134G, A136C
B8: chr16:45382771:45382772:-_ENSMUSG00000022661_ENSMUST00000163230|mus_mus|mus_mus_mus_hu_True|1_28 (ssRNA)
RNA: B6 RNA with G137A, U138C, U139A, A140U, A141U, G142A, A143C
B9: chr16:45382771:45382772:-_ENSMUSG00000022661_ENSMUST00000163230|mus_mus|mus_mus_mus_hu_True|28_58 (ssRNA)
RNA: B6 RNA with G80A, U84C, G86C
B10: chr16:45382771:45382772:-_ENSMUSG00000022661_ENSMUST00000163230|mus_mus|mus_mus_mus_hu_True|28_98 (ssRNA)
RNA: B6 RNA with A38G, A39G, A41C, A43C
B11: chr6:29491266:29491267:-_ENSMUSG00000012535_ENSMUST00000012679|mus_mus|FALSE|FALSE (ssRNA)
RNA: GGGAGUUCUACAGUCCGACGAUCGGGUUGGGCUCUACAUUAAAAGCAACUUUGACCCUGGCUAGUCCGGACUAUCAUCCCUAACCAUGAUAUAAGCAGACCAGGCUCCUUGUCUGGACAUUUCUAAAGGUGAACAGUUGGGGGCAACAGAGGAUUGAGCAUCA
B12: chr3:182775190:182775191:-_ENSG00000078070_ENST00000265594|hu_mus|FALSE|FALSE (ssRNA)
RNA: GGGAGUUCUACAGUCCGACGAUCCUGCACACUACAGUCUCUUUCAAACAAGUACACUGCGUUGCCAUGGUGAUCACCAAACACCUGGACUUCUACAUGCCUUGGAGUGUCCACGAACUUCUCGAUCAACAUUGCAUCAUCAUUCAACAGAGGAUUGAGCAUCA
B13: 49705422_49710499_381_CDS_ENSG00000102531_ENST00000398316|human|control|control (ssRNA)
RNA: GGGAGUUCUACAGUCCGACGAUCAAAGUUGGACCUUCCAUGUGUAGAGUGAGCAUCUACAUCUCCAUAGACUUGUGAAGACUGAUACUGUGGCAUAUACUGUGUUGUCAUGUCUCCAGCUCCAGUCACGGGUGAGUACAUAUGCAACAGAGGAUUGAGCAUCA
B14: chr1:39494564:39494565:+_ENSG00000168653_ENST00000372967|hu_hu|hu_hu_hu_mus_True|1_1 (ssRNA)
RNA: GGGAGUUCUACAGUCCGACGAUCAUGCAUUCGCCUCAUCGUUUUGUACCGAAGCAAGCACUCUUCGAAGUCAUCGAACUCUAUCUUGCACUCCUUUUUCGCCCGGGUCCCACCGAUCCCGUGUGCACACUCUAUCCAUUCUUUCAACAGAGGAUUGAGCAUCA

Where a chain is given by its changes, count along the chain named. Over roughly 24,000 sequences, “enrichment r” has its median near 0.99; the highest 2% begin near 3.7. The list comes from a sample in which the highest values are over-represented; it also holds similar and randomly drawn sequences.

This assay addresses T1, UNK ZnF1-3. Kind of assay: nsRBNS (natural sequence RNA bind-n-seq); RBNS binding buffer (assumed for nsRBNS): 25 mM Tris pH 7.5, 150 mM KCl, 3 mM MgCl2, 0.01% Triton X-100, 500 ug/ml BSA, 20 U/ml SUPERase-In, 4 C; UNK is unkempt and MSI1 is Musashi-1; names of the RNAs are library labels; protein concentration not given here; high values mean tight binding.
Consider B1, for which the binding signal worked out at 1.25 enrichment R.

In turn, B2 displayed a binding signal of 0.844 enrichment R. For B3 the value was 1.34 enrichment R; for B4, 0.801 enrichment R.

Turning to B5, the binding signal worked out at 0.494 enrichment R.

As for B6, the binding signal was determined as 11.4 enrichment R.

As for B7, the binding signal came to 5.08 enrichment R. As for B8, the figure is 3.32 enrichment R; as for B9, 3.92 enrichment R.

On to B10, for which the binding signal was found to be 8.35 enrichment R. For B11 the value was 0.897 enrichment R; for B12, 0.969 enrichment R; for B13, 0.997 enrichment R.

The molecule B14 registered a binding signal of 0.706 enrichment R.

For the origin of these results see paper PMC12136788.
